SENP6 block – SENP6 protease inhibition; Q9GZR1; Recombinant SENP6 catalytic domain, aminoluciferin luminescence; inhibition, % at 10 µM; 330,000 compounds, 1.8% hits; AID 2599;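 active means inhibition above about 50% at the single tested dose, limit read from the data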;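 further: plate controls were DMSO wells with enzyme for no effect and DMSO wells lacking enzyme for full effect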
SENP7 block – inhibitors of human SENP7 protease; AID 434973; recombinant SENP7, Z-RLRGG-aminoluciferin luminescence, 40 min; inhibition, % at 5 µM; Q9BQF6; 330,000 compounds, 1.5% hits;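 active means inhibition above about 50% at the single test dose, limit read from the data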;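 further: plate controls were DMSO with enzyme for no effect and no enzyme buffer wells for full effect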
SENP8 block-1 – blocks the human protease SENP8; Q96LD8; purified SENP8, Z-RLRGG-aminoluciferin cleavage, luminescence; inhibition, % at 10 µM; 330,000 compounds, 1.2% hits; in the data active means inhibition above about 50%
Target sequence (Q96LD8 whole entry, looked up): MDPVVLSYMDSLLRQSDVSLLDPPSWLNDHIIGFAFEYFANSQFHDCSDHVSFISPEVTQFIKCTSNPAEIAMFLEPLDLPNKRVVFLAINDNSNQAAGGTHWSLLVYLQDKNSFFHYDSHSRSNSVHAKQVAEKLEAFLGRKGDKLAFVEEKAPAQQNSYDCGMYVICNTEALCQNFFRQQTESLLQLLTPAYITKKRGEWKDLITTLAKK
SENP8 block-2 – SENP8 (human) protease inhibition | Q96LD8 | 360,000 compounds, 0.64% hits | recombinant SENP8, Nedd8 substrate fluorescence | inhibition, % at 20 µM; in the data active means inhibition mostly above about 40%, no sharp cut-off; inactive means mostly below about 27%
Platelet DG rel – platelet dense granule release activity; human platelet-rich plasma, SFLLRN dense granule ATP release, luminescence; 300,000 compounds, 0.22% hits; inhibition, %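 (compounds screened at 7.5 µM in platelet-rich plasma)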;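 active means mean replicate score, as percent of positive control, at or above 50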
SENP8 conf – confirmation of human SENP8 protease inhibitors. shares compounds with SENP8 block-2. purified SENP8, Nedd8-AMC/pro-Nedd8 cleavage fluorescence, 30 min. inhibition, % at 25 µM. 1,400 compounds, 15% hits. AID 624319; in the data active means inhibition mostly above about 39%, no sharp cut-off; inactive means mostly below about 34%
* = called active by the depositor. Rows were chosen to be rich in hits. Some 2.4% of all compounds tested hit in one or more screens of this group.

Screening CN(CCCC(=O)Nc1ccc(Br)cc1F)S(=O)(=O)c1ccccc1 returned SENP6 block 1, SENP7 block 5, SENP8 block-1 -4, SENP8 block-2 14 and Platelet DG rel 2.
CCNc1nc(NCC)nc(OCC(=O)O)n1 was read as SENP6 block -15, SENP7 block 3, SENP8 block-1 1, SENP8 block-2 46*, Platelet DG rel 2 and SENP8 conf 21.
`O=[N+]([O-])c1ccc(Sc2ccccc2Cl)nc1` gave SENP6 block -11, SENP7 block -3, SENP8 block-1 -2, SENP8 block-2 40*, Platelet DG rel 3 and SENP8 conf 8.
CCCSc1cc(NCCOC(=O)CCC)c([N+](=O)[O-])c2nonc12 was read as SENP6 block 12, SENP7 block 9, SENP8 block-1 -2, SENP8 block-2 20 and Platelet DG rel -3.
For O=C(Oc1ccccc1)N1CCCCC1 the results were SENP8 block-2 14.
For COc1ccccc1NC(=O)c1cn(C)c(=O)c2cc(OC)c(OC)cc12 the results were SENP6 block -9, SENP7 block -10, SENP8 block-1 -7, SENP8 block-2 42*, Platelet DG rel 1 and SENP8 conf 63*.
O=C(NN=C1CCCCCC1)c1cc2ccccc2cc1O was read as SENP6 block 15, SENP7 block 5, SENP8 block-1 7, SENP8 block-2 -88 and Platelet DG rel 21.
CCCOc1cccc(C(=O)Nc2cccc(NC(=O)c3ccco3)c2)c1 was read as SENP6 block 0, SENP7 block 7, SENP8 block-1 -5, SENP8 block-2 10 and Platelet DG rel -3.
`CCOC(=O)c1n[nH]n(-c2cc(Cl)cc(Cl)c2)c1=O` gave SENP6 block -13, SENP7 block -8, SENP8 block-1 4, SENP8 block-2 6 and Platelet DG rel -18.
NC(=O)CC(NC(=O)c1ccccc1)c1ccc(NC2CCCCC2)c([N+](=O)[O-])c1 (configuration not stated) was read as SENP6 block -16, SENP7 block 9, SENP8 block-1 -10, SENP8 block-2 43*, Platelet DG rel 1 and SENP8 conf 18.
`C=CCc1ccc(OC(=O)c2ccccc2)c(OC)c1` gave SENP6 block -9, SENP7 block -4, SENP8 block-1 -16, SENP8 block-2 48*, Platelet DG rel -3 and SENP8 conf 12.
`CC(=O)Oc1ccc2c(=O)c(Oc3ccccc3[N+](=O)[O-])coc2c1` gave SENP6 block -6, SENP7 block 1, SENP8 block-1 -2, SENP8 block-2 23 and Platelet DG rel -2.
O=C(NCCCN1CCCCCC1)C1CC(=O)N(CCc2ccccc2)C1 (configuration not stated) was read as SENP6 block 0, SENP7 block 2, SENP8 block-1 3, SENP8 block-2 56*, Platelet DG rel -1 and SENP8 conf 9.
C=CCOc1ccc(/C=C/C(=O)OCC(=O)N(C)CC(=O)Nc2ccc(F)cc2)cc1 was read as SENP6 block -12, SENP7 block 0, SENP8 block-1 -2, SENP8 block-2 -5 and Platelet DG rel -2.
`COc1ccc(CNC(=O)Nc2cc(C)cc(C)c2)cc1` gave SENP6 block 1, SENP7 block -4, SENP8 block-1 -11, SENP8 block-2 43*, Platelet DG rel -7 and SENP8 conf 1.
For CC1(C(=O)Nc2ccc3c(c2)OCCO3)CCN1Cc1ccc2ccccc2c1 (configuration not stated) the results were SENP8 block-2 40* and SENP8 conf -12.
Screening CCCCC(C(=O)NC1CCCC1)N(C(=O)c1snc(C(N)=O)c1N)c1ccc(C)cc1 (configuration not stated) returned SENP6 block -27, SENP7 block -2, SENP8 block-1 -13, SENP8 block-2 -323 and Platelet DG rel 9.
For COc1cc(/C=C2/CCc3ccccc3C2=O)cc(OC)c1OC the results were SENP6 block -8, SENP7 block 6, SENP8 block-1 -1, SENP8 block-2 5 and Platelet DG rel 20.
`CCOc1ccc(N=Nc2c(=O)[nH]n3c(=O)c4c([nH]c23)CCCC4)cc1` gave SENP6 block -15, SENP7 block -2, SENP8 block-1 -8, SENP8 block-2 54*, Platelet DG rel 3 and SENP8 conf 10.
Screening CCn1cc(/C=C/C(=O)Nc2ccc(C)cc2Br)cn1 returned SENP6 block -22, SENP7 block -10, SENP8 block-1 -4, SENP8 block-2 14 and Platelet DG rel 5.

Bioassay records from PubChem BioAssay.
